In the library only some 7.5% were active in any assay of this set; here they are far more common.
FLuc modulator – inhibits or activates purified firefly luciferase, miR-21 counter-screen; actives 6.9% (n = 360,000); purified FLuc, Km substrates, luminescence inhibition; P08659; Potency, µM (doses to about 57.5 µM), inactives show at the top dose activity change, negative = inhibition, most hits filed as inhibitors; AID 588342;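 also: plate controls were vehicle for no effect and reference inhibitor for full effect; nearly all actives have a fitted effect of over 55% in size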
Target sequence (P08659 whole entry, looked up): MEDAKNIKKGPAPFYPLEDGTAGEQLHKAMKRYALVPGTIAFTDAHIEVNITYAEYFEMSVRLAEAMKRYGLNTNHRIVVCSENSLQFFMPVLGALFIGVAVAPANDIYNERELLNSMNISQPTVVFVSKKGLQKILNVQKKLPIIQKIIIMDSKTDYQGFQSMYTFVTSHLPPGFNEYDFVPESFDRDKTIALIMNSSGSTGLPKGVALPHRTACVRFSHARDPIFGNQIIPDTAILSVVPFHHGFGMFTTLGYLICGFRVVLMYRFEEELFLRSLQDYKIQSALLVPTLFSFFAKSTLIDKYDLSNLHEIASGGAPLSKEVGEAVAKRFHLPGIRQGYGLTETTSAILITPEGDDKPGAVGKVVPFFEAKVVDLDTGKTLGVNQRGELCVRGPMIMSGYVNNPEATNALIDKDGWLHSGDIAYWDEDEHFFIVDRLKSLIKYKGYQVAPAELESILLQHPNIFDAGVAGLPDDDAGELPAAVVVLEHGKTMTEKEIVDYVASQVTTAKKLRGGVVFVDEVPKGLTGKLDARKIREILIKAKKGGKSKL
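Purified P. pyralis luciferase, 10 nM final, with Km-level 10 uM D-luciferin and 10 uM ATP in 50 mM Tris acetate pH 7.5, 10 mM Mg acetate, 0.01% Tween-20, 0.05% BSA; 6-point qHTS titration about 60 µM downward; luminescence read.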
Luc counter – blocks Kinase-Glo luciferase, a counter-screen artifact | Q27757 | Kinase-Glo luciferase, ATP luminescence, 8 min | Potency, µM (titrated, usually from 38.3 µM), for the others: at the highest dose activity change, negative = inhibition, usual class: inhibitors | actives 0.28% (n = 200,000) | AID 1379; also: % is scaled to controls: 0 for no effect and ±100 for the full control effect; nearly all actives have a fitted effect of over 60% in size
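Recombinant Kinase-Glo luciferase, 10 uM ATP (linear range), luciferin; imidazole pH 7.2 / KCl / MgCl2 / Tween / BSA buffer; 8 min RT; luminescence.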
Rab9 prom act – activates the Rab9 promoter | Huh7 Rab9 promoter-luciferase reporter, luminescence, 24 h | Potency, µM (highest dose often 9.22 µM), without a hit: top-dose activation, negative = inhibition, actives largely listed as activators | actives 2.8% (n = 320,000) | AID 485297; also: % of control where 0% means no effect; nearly all actives have a fitted effect of over 60% in size
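Cell-based reporter: Huh7 stable for Rab9 promoter-driven luciferase, plated in reduced-serum medium with 10% FBS at 1500 cells/well, compound-treated 24 h at 37 °C, luminescence read after 10 min reagent.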
ELG1 genotoxic – inducers of genotoxicity in HEK293T ELG1-luciferase cells; HEK293T ELG1-luciferase reporter, luminescence, 16 h; Potency, µM (doses to about 46 µM), for inactives: top-dose activity change, positive = activation, usual class: activators; actives 1.3% (n = 330,000); AID 504466; also: % of control where 0% means no effect; nearly all actives have a fitted effect of over 60% in size
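HEK293T cells expressing luciferase-tagged ELG1 were treated with compound or DMSO for 16 hr at 37°C. Luciferase activity was then read after 30 min with ONE-Glo at room temperature; rising signal flags genetic stress.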
NPC1 prom act – activates the NPC1 promoter; AID 485313; Potency, µM (doses to about 9.22 µM), for inactives: at the highest dose activation, usual class: activators; actives 2.4% (n = 320,000); Huh7 NPC1 promoter luciferase reporter, 24 h; also: % of control where 0% means no effect; nearly all actives have a fitted effect of over 60% in size
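Luciferase expression driven by the NPC1 promoter was measured in stably transfected Huh7 cells after a 24 h compound incubation, using a luciferase reagent and a luminescence read.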
SMN2 splice enh – SMN2 splice variant enhancement. HEK293 SMN2-luciferase splicing reporter, luminescence, 30-36 h. Potency, µM (doses to about 46.1 µM), for the others: top-dose activity change, positive = activation, hits mostly activators. actives 2.8% (n = 210,000); also: % of control where 0% means no effect; nearly all actives have a fitted effect of over 55% in size
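HEK293 cells carry an SMN2 […]–luciferase reporter in which exon 7 inclusion puts luciferase in frame. Cells were plated 10-12 h before compound addition, then incubated 30-36 h at 37C. ONE-Glo luminescence was read; sodium butyrate at 4.5 mM final served as control.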
* = called active by the depositor; u = inconclusive; x = no result given; ! = not confirmed by another sample; [ ] = another dose, or the depositor's remark. Calls follow the shape of the dose curve; as a rule, active = well fitted curve in the direction sought with a large enough effect; inconclusive = small, poorly fitted or top-dose-only effect, or another doubt; inactive = no such curve, though single readings can be large; an effect the other way counts as inactive or inconclusive. Potency is read from the fitted curve at half-maximal effect.

SMILES | FLuc modulator | Luc counter | Rab9 prom act | ELG1 genotoxic | NPC1 prom act | SMN2 splice enh
Fc1ccc(CSc2nnc(-c3ccccn3)o2)cc1 | 10.7µM* | x | 2.24µM* | u | 1.41µM* | x
O=C(NCc1cccnc1)Nc1ccccc1C(F)(F)F | -0.5% | x | -2.3% | 0.6% | -1.5% | x
Cc1ccc(NC(=O)C(Cc2ccccc2)NS(=O)(=O)c2ccc3c(c2)c(=O)n(C)c(=O)n3C)cc1 (stereo unspecified) | -6.4% | x | x | x | x | 2.5%
Cc1cccc2nc(-c3cccc(NC(=O)Cc4ccccc4)c3)cn12 | 10.7µM* | -9.1% | 0.3% | -7.5% | -1.8% | 2.1%
COc1ccc(NC(=O)CN(C)C(=O)Cc2ccc3c(c2)CCC3)cc1 | -2.3% | x | 5.7% | 1.2% | 0.6% | x
O=C(NCCCO)c1ccc2nc(-c3ccco3)c(-c3ccco3)nc2c1 | 19µM* | -5.4% | 1.6% | -5.7% | -0.4% | -16.9%
O=C(CNc1ccc(Br)cc1)c1ccc(Br)s1 | -10.7% | x | u | u | u | x
CCCCNC(=O)/C=C1\Sc2ccccc2NC1=O | u | -4.2% | -0.9% | 5.8% | -0.9% | -8.4%[1.84 µM]
CCc1ccc(OCC(=O)Nc2ccncc2)cc1 | 10.7µM* | x | 2.1% | -1.7% | 0.4% | x
Cc1ccc(OCC(=O)O/N=C(\N)c2ccncc2)cc1C | u | x | u | 17.5% | 16.6% | x
Cc1ccc(CNC(=O)c2c(C)oc3ncnc(N4CCOCC4)c23)cc1 | -6.0% | x | x | x | x | x
CCN1C(=O)[C@H]2[C@@H](c3ccc(-c4ccc(OC)cc4)cc3)N3CCC[C@@]3(C(=O)OC)[C@H]2C1=O | u | x | -6.6% | -7.8% | -1.0% | x
COc1ccc(NC(=S)NC(=O)CC(C)C)c(OC)c1 | 13.5µM* | -2.1% | 13.8% | 6.5% | 14.1% | 20.1%
CN1C(=O)N(CC(=O)Nc2sccc2C(N)=O)C(=O)C12CCCCC2 | -8.9% | x | -2.3% | -3.9% | -1.6% | x
Cc1nnc(SCc2ccc(Cl)cc2Cl)[nH]c1=O | u | 3.9% | -0.8% | u | -0.2% | 9.6%
COc1ccccc1OCCSc1nc2ccccc2n1CCO | 16.9µM* | -2.9% | 1.4% | -1.1% | 1.1% | x
CCSc1nnc(NC(=O)c2ccccc2)s1 | 13.5µM* | -5.2% | 3.16µM* | u | 3.55µM* | 11.2µM*
CSC(=S)N/N=C(\C)c1ccccc1 | 21.3µM* | -0.4% | 12.4% | u | 1.2% | -5.3%
CCN(c1ccccc1)S(=O)(=O)c1nnc(NC(=O)c2ccccc2OC)s1 | 1.69µM*! | x | -2.5% | -0.9% | -1.2% | x
CCCC(=O)Nc1nnc(S(=O)(=O)N(C)c2ccccc2)s1 | 0.849µM* | x | x | x | x | x
O=S(=O)(NCCN1CCOCC1)c1cc(Cl)ccc1Cl | 6.5% | x | -2.7% | -5.3% | -3.8% | x
O=C(COc1cccc(NC(=O)c2cccc([N+](=O)[O-])c2)c1)c1ccc(F)cc1 | u | 3.5% | -0.3% | -13.8% | -2.3% | -69.7%
COCCN(C(=O)CSc1nc2ccccc2c(=O)n1CC(C)C)c1c(N)n(Cc2ccccc2)c(=O)[nH]c1=O | -8.5% | x | 8.7% | -8.5% | -12.0% | x
COc1ccc(-c2csc(Nc3ccc(C)cn3)n2)cc1OC | 16.9µM* | 5.0% | u | -0.9% | 4.2% | -18.6%
O=C(Nc1sc2c(c1C(=O)O)CCCC2)c1ccc(F)cc1 | 15.1µM* | x | u | 3.8% | 27.9% | x
SMILES | FLuc modulator | Luc counter | Rab9 prom act | ELG1 genotoxic | NPC1 prom act | SMN2 splice enh
O=C1CCCC/C1=C\Nc1ccc(C(=O)O)c(O)c1 | 10.7µM* | x | u | 16.3% | 29.0% | x
Cc1ccc(-n2ncc(C(=O)NCc3ccccc3)c2C2CCN(C(=O)OC(C)(C)C)CC2)cc1 | 1.1% | x | x | x | x | x
O=C(CSc1ccc(-c2ccco2)nn1)Nc1ccc(F)cc1F | u | x | 0.7% | -13.3% | 7.2% | x
Cc1ccc2nc(CSc3nc(C)cc(C)c3C#N)[nH]c2c1 | 3.38µM* | -1.3% | u | u | 11.8% | 4.47µM*
COc1ccc(C(=O)Nc2ccccn2)cc1 | 2.2% | -0.1% | -4.1% | -1.9% | -2.5% | 2.4%
CN(C)S(=O)(=O)c1cccc(C(=O)OCC(=O)Nc2ccc3c(c2)OCCO3)c1 | u | x | -2.7% | 4.1% | -3.5% | x
COc1ccccc1C(=O)Nc1nnc(S(=O)(=O)N2CCCCCC2)s1 | 10.7µM*! | x | -1.0% | -1.1% | -2.1% | x
Cc1ccsc1C(=O)OCC(=O)NC1CCCC1 | 21.3µM* | x | u | u | u | x
CCSc1nnc(NC(=O)c2ccccc2C)s1 | 23.9µM* | -7.3% | 2.51µM* | u | u | 10µM*
O=C(COc1ccccc1)Nc1ccncc1 | -9.9% | -6.6% | -3.1% | -1.3% | -2.4% | x
CCCC(=O)Nc1nc2ccc(NC(=O)c3ccccc3F)cc2s1 | -22.2% | -1.7% | -12.1% | -2.1% | -29.6% | x
Cc1ccsc1C(=O)OCC(=O)Nc1sccc1C(N)=O | 5.36µM* | -10.5% | u | 7.0% | u | 22.1%
COc1cc(NS(=O)(=O)c2ccc3c(c2)CCCN3C(C)=O)cc(OC)c1OC | 0.2% | x | x | x | x | x
CC1CCN(S(=O)(=O)c2ccc(C(=O)Nc3ccccn3)cc2)CC1 | u | x | 22.0% | 20.6µM* | u | x
Fc1ccc(OCc2nc(-c3ccc(Br)o3)no2)c(F)c1 | 16.9µM* | -3.7% | 16.0% | 16.4% | 22.6% | -2.1%
CC(=O)Nc1nc2cc3c(cc2s1)OCO3 | 19µM* | -16.0% | 3.98µM* | u | u | u
CS/C(Nc1cc(Cl)ccc1Cl)=C(/C#N)C(=O)c1ccco1 | 2.13µM* | x | u | 20.6µM* | u | x
O=C1/C(=C/C=C/c2ccccc2)Oc2c1ccc(O)c2CN1CCN(CCO)CC1 | 12µM* | x | -6.6% | 0.5% | -3.8% | x
C=CCn1c(SCC(=O)c2cc(C)n(Cc3cccs3)c2C)nnc1-c1ccncc1 | 19µM* | -0.1% | -0.6% | -5.8% | 1.5% | -14.2%
CC1(C)Oc2ccc3ccc(=O)oc3c2-c2cn[nH]c21 | 1.9% | 1.1% | -3.8% | u | -2.1% | 14.1µM*
Fc1ccc(-n2nnc(-c3ccnc4ccccc34)n2)cc1 | 2.13µM* | x | 3.98µM* | u | 25.4% | x
O=C(/C=C/c1cnc2ccccc2n1)NC12CC3CC(CC(C3)C1)C2 | 1.69µM* | -0.5% | 3.16µM* | u | 3.55µM* | 10µM*
COc1ccc2cc(C3OCCO3)c(Cl)nc2c1 | 12µM* | -12.6% | 2.51µM* | u | 2.51µM* | x
Cc1ncsc1C(=O)Nc1nc2c(s1)CCCC2 | 7.57µM* | 6.31µM* | 1µM* | u | 2.51µM* | 11.2µM*
O=C(Nc1ccccc1)Nc1cc(Cl)cc(Cl)c1 | 26.9µM* | 2.0% | u | -1.4% | 10.8% | -8.7%
O=C(COC(=O)[C@H](Cc1c[nH]c2ccccc12)NC(=O)c1ccc(Cl)cc1)Nc1ccc2c(c1)OCO2 | 16.9µM* | 5.8% | 2.5% | 9.6% | -2.3% | -4.9%
CCC(=O)N1CCc2cc(S(=O)(=O)NC(C(=O)NCCc3cccc(C)c3)C(C)C)ccc21 (stereo unspecified) | 1.4% | x | x | x | x | 0.7%
CCOC(=O)C1CCN(c2nc3c(S(=O)(=O)c4ccccc4)nnn3c3ccsc23)CC1 | 4.9% | x | x | x | x | x
